This is an account of results in ChEMBL document CHEMBL2218924, “A broad activity screen in support of a chemogenomic map for kinase signalling research and drug discovery” (Biochem J, 2013).

Experiment [1] addresses T1, Tyrosine-protein kinase ITK/TSK (Homo sapiens) (UniProt Q08881).
T1 sequence (whole entry): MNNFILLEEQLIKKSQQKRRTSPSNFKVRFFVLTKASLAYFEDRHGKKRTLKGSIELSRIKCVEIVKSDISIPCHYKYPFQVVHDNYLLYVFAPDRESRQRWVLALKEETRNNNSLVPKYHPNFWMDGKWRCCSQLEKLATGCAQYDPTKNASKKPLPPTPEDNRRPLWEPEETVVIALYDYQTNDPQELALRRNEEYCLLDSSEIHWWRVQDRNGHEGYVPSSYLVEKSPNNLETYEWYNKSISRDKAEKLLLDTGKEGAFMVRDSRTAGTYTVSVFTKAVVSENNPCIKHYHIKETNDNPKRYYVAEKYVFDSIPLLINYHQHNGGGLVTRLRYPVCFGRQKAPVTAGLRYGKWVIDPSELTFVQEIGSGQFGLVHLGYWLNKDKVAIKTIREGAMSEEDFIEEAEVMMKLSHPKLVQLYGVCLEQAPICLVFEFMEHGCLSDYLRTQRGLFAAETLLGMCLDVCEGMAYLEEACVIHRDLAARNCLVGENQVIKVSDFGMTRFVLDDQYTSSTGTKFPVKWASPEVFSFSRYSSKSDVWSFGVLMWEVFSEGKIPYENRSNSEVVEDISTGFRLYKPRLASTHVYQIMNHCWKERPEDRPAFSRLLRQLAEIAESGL
The conditions noted are these: at 10 µM.

The target of experiment [2] is Tyrosine-protein kinase JAK2 (Homo sapiens) (UniProt O60674). The note with it: at 1 µM.
The target is the same in experiment [3]. The conditions noted are these: at 10 µM.
In experiment [4] the target is T2, Tyrosine-protein kinase JAK3 (Homo sapiens) (UniProt P52333).
T2 sequence (whole entry): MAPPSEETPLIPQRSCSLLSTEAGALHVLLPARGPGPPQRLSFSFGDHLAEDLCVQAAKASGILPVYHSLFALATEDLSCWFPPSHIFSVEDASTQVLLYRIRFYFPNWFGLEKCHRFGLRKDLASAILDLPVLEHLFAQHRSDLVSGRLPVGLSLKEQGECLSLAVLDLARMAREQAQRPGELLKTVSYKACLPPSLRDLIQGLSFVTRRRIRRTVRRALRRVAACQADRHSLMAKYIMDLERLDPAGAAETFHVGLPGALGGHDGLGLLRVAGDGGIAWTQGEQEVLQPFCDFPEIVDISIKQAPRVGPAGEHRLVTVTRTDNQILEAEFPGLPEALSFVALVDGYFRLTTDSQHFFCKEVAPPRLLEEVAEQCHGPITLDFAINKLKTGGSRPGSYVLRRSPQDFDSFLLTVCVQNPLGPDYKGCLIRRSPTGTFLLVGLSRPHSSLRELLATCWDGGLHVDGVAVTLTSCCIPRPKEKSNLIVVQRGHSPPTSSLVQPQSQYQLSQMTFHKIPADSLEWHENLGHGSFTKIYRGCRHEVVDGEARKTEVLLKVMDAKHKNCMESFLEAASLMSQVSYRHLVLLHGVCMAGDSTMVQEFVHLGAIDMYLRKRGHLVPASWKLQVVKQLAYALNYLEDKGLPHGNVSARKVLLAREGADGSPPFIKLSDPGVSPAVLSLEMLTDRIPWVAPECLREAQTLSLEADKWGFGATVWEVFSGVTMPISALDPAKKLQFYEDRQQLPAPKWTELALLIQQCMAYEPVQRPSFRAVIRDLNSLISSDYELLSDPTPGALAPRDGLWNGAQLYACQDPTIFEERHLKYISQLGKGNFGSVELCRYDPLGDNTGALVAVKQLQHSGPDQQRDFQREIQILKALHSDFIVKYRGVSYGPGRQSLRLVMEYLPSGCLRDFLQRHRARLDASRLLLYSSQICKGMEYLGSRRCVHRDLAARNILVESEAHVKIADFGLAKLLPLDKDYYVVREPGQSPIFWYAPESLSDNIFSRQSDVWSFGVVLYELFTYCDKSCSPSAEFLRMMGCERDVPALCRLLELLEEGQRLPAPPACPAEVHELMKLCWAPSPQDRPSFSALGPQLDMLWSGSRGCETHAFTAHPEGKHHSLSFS
The conditions noted are these: at 1 µM.

Experiment [5] has as its target T2, Tyrosine-protein kinase JAK3 (Homo sapiens). The note with it: at 10 µM.
Experiment [6] concerns the target Mitogen-activated protein kinase 8 (Homo sapiens) (UniProt P45983). The conditions noted are these: at 1 µM.
For experiment [7] the target is unchanged. The conditions noted are these: at 10 µM.
Experiment [8] has as its target Mitogen-activated protein kinase 9 (Homo sapiens) (UniProt P45984). The note with it: at 1 µM.
The target is the same in experiment [9]. The conditions noted are these: at 10 µM.
For experiment [10], the target named is Mitogen-activated protein kinase 10 (Homo sapiens) (UniProt P53779). The conditions noted are these: at 1 µM.
Sequence of Mitogen-activated protein kinase 10 (Homo sapiens) (P53779 whole entry): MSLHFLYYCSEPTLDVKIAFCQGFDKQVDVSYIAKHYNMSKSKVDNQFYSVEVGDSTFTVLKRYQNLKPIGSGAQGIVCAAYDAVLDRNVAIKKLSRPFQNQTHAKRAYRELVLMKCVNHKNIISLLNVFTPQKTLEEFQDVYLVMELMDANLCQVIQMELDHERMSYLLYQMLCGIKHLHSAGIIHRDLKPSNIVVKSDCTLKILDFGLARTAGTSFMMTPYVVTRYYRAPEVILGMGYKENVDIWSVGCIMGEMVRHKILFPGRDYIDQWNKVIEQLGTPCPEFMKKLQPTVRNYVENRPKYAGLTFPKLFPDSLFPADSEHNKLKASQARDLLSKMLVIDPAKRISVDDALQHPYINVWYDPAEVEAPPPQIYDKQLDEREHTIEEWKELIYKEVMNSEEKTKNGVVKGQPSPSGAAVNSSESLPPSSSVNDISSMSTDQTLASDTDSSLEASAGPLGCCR

Sequence of Mitogen-activated protein kinase 9 (Homo sapiens) (P45984 whole entry, looked up): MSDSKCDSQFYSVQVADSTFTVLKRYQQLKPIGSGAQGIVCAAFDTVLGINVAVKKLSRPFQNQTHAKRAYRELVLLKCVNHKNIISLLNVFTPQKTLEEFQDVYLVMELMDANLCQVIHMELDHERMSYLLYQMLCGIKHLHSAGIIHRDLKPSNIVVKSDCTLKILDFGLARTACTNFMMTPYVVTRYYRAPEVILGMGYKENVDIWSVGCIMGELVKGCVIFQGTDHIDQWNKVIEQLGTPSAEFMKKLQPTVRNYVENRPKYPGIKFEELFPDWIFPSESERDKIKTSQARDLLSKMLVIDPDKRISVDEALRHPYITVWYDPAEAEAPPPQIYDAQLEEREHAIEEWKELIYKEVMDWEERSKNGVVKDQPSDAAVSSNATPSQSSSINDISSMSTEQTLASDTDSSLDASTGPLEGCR
Sequence of Tyrosine-protein kinase JAK2 (Homo sapiens) (O60674 whole entry): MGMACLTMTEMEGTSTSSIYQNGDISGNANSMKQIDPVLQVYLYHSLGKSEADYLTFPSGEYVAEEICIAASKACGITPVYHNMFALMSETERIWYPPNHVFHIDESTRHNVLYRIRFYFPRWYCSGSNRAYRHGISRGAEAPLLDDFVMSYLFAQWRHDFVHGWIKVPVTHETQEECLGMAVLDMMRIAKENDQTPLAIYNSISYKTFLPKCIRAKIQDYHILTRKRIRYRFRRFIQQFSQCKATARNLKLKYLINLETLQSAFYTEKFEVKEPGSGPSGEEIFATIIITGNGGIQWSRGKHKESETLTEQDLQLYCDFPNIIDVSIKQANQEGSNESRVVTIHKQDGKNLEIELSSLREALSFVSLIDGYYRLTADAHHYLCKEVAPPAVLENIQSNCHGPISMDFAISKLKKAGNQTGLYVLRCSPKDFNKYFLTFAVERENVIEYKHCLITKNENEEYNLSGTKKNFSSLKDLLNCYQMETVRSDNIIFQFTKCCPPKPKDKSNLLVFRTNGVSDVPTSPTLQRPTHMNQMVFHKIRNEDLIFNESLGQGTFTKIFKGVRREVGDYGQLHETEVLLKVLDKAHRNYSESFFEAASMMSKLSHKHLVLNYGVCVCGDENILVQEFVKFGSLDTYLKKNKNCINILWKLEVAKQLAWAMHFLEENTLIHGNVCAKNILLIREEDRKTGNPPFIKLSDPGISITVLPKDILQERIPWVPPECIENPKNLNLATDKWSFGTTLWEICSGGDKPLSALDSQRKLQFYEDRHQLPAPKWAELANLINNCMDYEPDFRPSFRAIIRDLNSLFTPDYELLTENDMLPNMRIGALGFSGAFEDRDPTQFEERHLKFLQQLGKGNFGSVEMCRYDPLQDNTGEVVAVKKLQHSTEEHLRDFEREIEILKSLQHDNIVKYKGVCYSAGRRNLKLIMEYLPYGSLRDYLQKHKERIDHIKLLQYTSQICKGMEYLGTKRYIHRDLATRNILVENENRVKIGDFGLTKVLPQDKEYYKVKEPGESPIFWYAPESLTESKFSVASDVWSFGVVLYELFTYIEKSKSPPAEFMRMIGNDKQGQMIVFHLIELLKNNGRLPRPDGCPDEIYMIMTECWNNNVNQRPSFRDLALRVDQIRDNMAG
Sequence of Mitogen-activated protein kinase 8 (Homo sapiens) (P45983 whole entry): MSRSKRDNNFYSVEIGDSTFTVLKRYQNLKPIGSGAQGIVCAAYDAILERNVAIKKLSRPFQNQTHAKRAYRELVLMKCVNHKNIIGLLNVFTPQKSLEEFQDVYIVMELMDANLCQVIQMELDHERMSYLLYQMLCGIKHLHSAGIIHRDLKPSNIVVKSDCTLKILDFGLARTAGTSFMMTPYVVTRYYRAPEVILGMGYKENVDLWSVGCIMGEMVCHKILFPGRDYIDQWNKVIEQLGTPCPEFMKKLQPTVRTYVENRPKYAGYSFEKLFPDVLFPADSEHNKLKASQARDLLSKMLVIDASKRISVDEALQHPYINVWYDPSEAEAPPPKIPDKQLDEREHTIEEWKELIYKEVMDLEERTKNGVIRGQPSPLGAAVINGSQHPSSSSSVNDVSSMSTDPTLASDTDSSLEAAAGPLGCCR

Regarding `Nc1ncnc2[nH]nc(Nc3ccc(F)cc3)c12`, the residual activity is 78% in experiment [1]; 103% in experiment [2]; 93% in experiment [3]; 101% in experiment [4]; 90% in experiment [5]; 105% in [6]. The residual activity in experiment [7] is 93%; in experiment [8], 92%; in experiment [9], 93%; in experiment [10], 98%.

Take `COc1ccc2c(c1)c(C1=C(c3c[nH]c4ccccc34)C(=O)NC1=O)cn2CCCN(C)C`: the residual activity in experiment [1] came to 79%; in [2], 114%; in experiment [3], 81%; in experiment [4], 102%; in [5], 50%; in experiment [6], 104%. The residual activity was 57% in [7], 111% in experiment [8] and 74% in [10].

For the compound `COc1cc2c(cc1OC)-c1n[nH]c(Nc3cccc(F)c3)c1C2`, the residual activity in experiment [1] came to 41%; in experiment [3], 108%; in experiment [5], 114%; in experiment [8], 101%; in [9] it was 69%; in [10], 53%.

As to `COc1cc2nccc(Oc3ccc(NC(=S)NC(=O)c4ccccc4C)cc3)c2cc1OC`, the residual activity stood at 48% in experiment [1]; 86% in experiment [4]; 92% in experiment [5]; 95% in experiment [6]; 78% in experiment [7]; 87% in [9]. The residual activity in experiment [10] is 69%.

For `Nc1nc(Nc2ccc(S(N)(=O)=O)cc2)nn1C(=O)c1c(F)cccc1F`, the residual activity in experiment [1] amounted to 40%; in experiment [2], 11%; in [3], 0%; in experiment [4], 7%; in experiment [5] it was 1%; in [8], 102%. The residual activity came out at 48% in experiment [9] and 51% in experiment [10].

As to `CC(C)c1nn(-c2c(Cl)cccc2Cl)c2nc(Cc3ccc(OCCO)cc3)[nH]c(=O)c12`, the residual activity in experiment [1] turned out to be 96%; in experiment [2] it was 85%; in experiment [3] it was 100%; in [4] it was 103%; in [5], 106%; in experiment [7] it was 94%. The figures for the residual activity in experiment [8], in [9] and in [10] were 99%, 86% and 81%, respectively.

In the case of `COc1ccc(COc2ccc(Cc3cnc(N)nc3N)cc2OC)cc1`, the residual activity in [1] was 99%.

As to `Nc1ncnc2c1cnn2-c1ccccc1`, the residual activity in experiment [1] came out at 97%; in [2], 126%; in experiment [3] it was 93%; in [9] it was 95%; in experiment [10], 78%.

For `CSc1nc(-c2ccc(F)cc2)c(-c2ccnc(NC(C)c3ccccc3)c2)[nH]1` (stereo not given), the residual activity was 53% in [1]; 90% in experiment [6]; 32% in [7]; 39% in [8]; -6% in experiment [9]; 4% in [10].

On to `CC(C)(C)c1nc2c3ccc(F)cc3c3c(=O)[nH]ccc3c2[nH]1`, for which the residual activity in [1] is 66%; in experiment [2], -1%; in experiment [3], 1%; in experiment [4], 1%; in experiment [5] it was 1%; in [6], 32%. Besides, the residual activity was 9% in [7] and -2% in experiment [10].

`O=c1cc(N2CCNCC2)oc2c(-c3ccccc3)cccc12`: the residual activity in [1] is 93%; in experiment [3] it was 101%; in experiment [4], 94%; in experiment [5], 78%; in [7] it was 84%; in experiment [9] it was 97%. Besides, the residual activity in experiment [10] was 73%.

On to `O=C(CCCc1ccc(-c2ccccc2F)cc1)Nc1ccc(O)cc1`, for which the residual activity was determined as 98% in experiment [1]; 108% in experiment [2]; 111% in [3]; 104% in experiment [4]; 104% in experiment [5]; 99% in experiment [6]. Moreover, the residual activity in experiment [7] was 98%; in experiment [8], 93%; in experiment [9], 99%; in experiment [10] it was 109%.

On to `CCN(CC)CCNC(=O)c1c(C)[nH]c(/C=C2\C(=O)Nc3ccc(Cl)cc32)c1C`, for which the residual activity in [1] is 2%; in [2], 72%; in [3] it was 20%; in [4] it was 62%; in experiment [5], 16%; in experiment [6] it was 97%. Further, the residual activity amounted to 82% in experiment [7] and 80% in experiment [10].

For the compound `c1ccc(-c2cnc(Nc3ccc(OCCN4CCCC4)cc3)s2)cc1`, the residual activity in [1] came to 30%; in experiment [2], 111%; in experiment [3], 105%; in experiment [6] it was 112%; in [7] it was 70%; in experiment [10], 80%.

For the compound `CC(C)(C)n1nc(Cc2cccc3ccccc23)c2c(N)ncnc21`, the residual activity in experiment [1] was determined as 106%; in [2], 101%; in experiment [3] it was 121%; in experiment [4] it was 99%; in experiment [5], 100%; in [6] it was 108%. Besides, the residual activity in [7] was found to be 78%; in experiment [8], 108%; in experiment [9], 78%; in experiment [10], 28%.

Turning to `NC(=O)Nc1sc(-c2ccc(F)cc2)cc1C(N)=O`, the residual activity in experiment [1] is 1%; in experiment [2], 4%; in experiment [3], 0%; in experiment [4], 42%; in experiment [5], 5%; in experiment [6], 94%. For the same compound, the residual activity was determined as 52% in experiment [7], 84% in [8], 67% in [9] and 60% in experiment [10].

In the case of `CCCCc1c(-c2ccc(O)cc2)[nH]c2nccnc12`, the residual activity in experiment [1] was 38%; in experiment [2], 62%; in experiment [3], 63%; in experiment [4], 80%; in experiment [5], 26%; in experiment [8], 97%. The residual activity in [9] stood at 98%; in experiment [10], 56%.

For `CN(C)S(=O)(=O)c1ccc2c(c1)/C(=C/c1cc3c([nH]1)CCCC3)C(=O)N2`, the residual activity in experiment [1] was determined as 22%; in [2] it was 67%; in experiment [3], 25%; in experiment [4], 66%; in [5] it was 48%; in experiment [6] it was 99%. Moreover, the residual activity was found to be 94% in experiment [7] and 89% in experiment [10].

Turning to `N#C/C(=C\c1ccc(O)c(O)c1)C(=O)NCc1ccccc1`, in experiment [1], the residual activity is 104%.

For the compound `Cn1sc(=O)n(Cc2ccccc2)c1=O`, the residual activity in experiment [1] came out at 83%; in [2], 91%; in experiment [3], 98%; in experiment [6], 89%; in experiment [7] it was 88%; in experiment [8], 91%. In addition, the values for the residual activity in experiment [9] and in experiment [10] were 93% and 75%, respectively.

Take `O=C(Nc1nc2ccccc2n1CCN1CCOCC1)c1cccc([N+](=O)[O-])c1`: the residual activity in [1] was 52%; in experiment [2] it was 24%; in experiment [3], 40%; in [4], 85%; in [5], 69%.

In the case of `O=C(c1cc2cc(O)ccc2[nH]1)c1cc2cc(O)ccc2[nH]1`, the residual activity in [1] was 16%; in [4], 64%; in experiment [5] it was 17%; in [10], 51%.

For the compound `CCCC(=O)Oc1ccc2[nH]c(C(=O)c3cc4ccccc4[nH]3)cc2c1`, the residual activity turned out to be 101% in experiment [1]; 103% in experiment [2]; 100% in [3]; 94% in experiment [6]; 81% in experiment [7]; 89% in experiment [9]. The residual activity in experiment [10] was found to be 69%.

Turning to `O=S(=O)(NCCNC/C=C/c1ccc(Br)cc1)c1cccc2cnccc12`, the residual activity in [1] is 100%.

Regarding `CCOC(=O)c1c(C)[nH]c(/C=C2\C(=O)Nc3ccccc32)c1C`, the results for the residual activity in experiment [1], in experiment [2] and in experiment [3] were 99%, 92% and 100%, respectively.

Consider `O=C1NC(=O)c2c1c1c3ccccc3[nH]c1n1cncc21`, for which the residual activity in [1] was 44%; in experiment [2] it was 97%; in [3], 93%; in [4], 83%; in [5], 58%; in experiment [6], 89%. Moreover, the residual activity in experiment [7] was found to be 75%; in [8], 67%; in [9], 49%; in [10], 25%.
